Bioassay records: PubChem BioAssay, several laboratories
GalR3 antagonist: antagonists of human GalR3 | inhibition, % at 3 µM | 360,000 compounds, 0.44% hits | HEK293 GalR3-CNG cAMP membrane potential fluorescence; galR3 body fused to GalR1 C-terminus | O60755;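 active means inhibition above the screen-wide average plus 3 SD, cut at about 13% in these data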;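 further: forskolin and galanin both at EC90 stimulate the cells; cAMP rise reported by CNG channel membrane potential dye signal; 0% = forskolin plus galanin with DMSO and 100% = forskolin alone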
Target sequence (O60755 1-299 limits assumed): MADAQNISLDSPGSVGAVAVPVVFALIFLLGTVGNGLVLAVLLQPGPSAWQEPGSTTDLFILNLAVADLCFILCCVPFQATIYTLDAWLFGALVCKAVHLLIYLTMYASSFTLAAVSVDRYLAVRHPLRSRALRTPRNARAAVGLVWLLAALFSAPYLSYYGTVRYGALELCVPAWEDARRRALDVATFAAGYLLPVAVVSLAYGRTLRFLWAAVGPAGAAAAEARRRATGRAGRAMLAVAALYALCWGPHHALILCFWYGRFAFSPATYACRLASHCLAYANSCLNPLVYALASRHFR
GAA850 FXN act: increases GAA850 frataxin promoter reporter activity; HEK293 lucGAA850 FXN promoter luciferase reporter, 24 h; percent of 10 µM SAHA response; activation, % at 6 µM; 360,000 compounds, 0.56% hits;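 active means activation above the average of all compounds screened plus 3 SD, cutoff fixed separately per campaign, cut at about 7.5% in these data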;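 further: 0% = DMSO wells and 100% = 10 µM SAHA wells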
SMARCA2 activ: increases SMARCA2 function in MMTV reporter cells. activation, % at 9.1 µM. 370,000 compounds, 1% hits. MG213 cells, MMTV-luciferase reporter, dexamethasone, overnight; in the data active means activation above about 7.8%;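 further: 0% = vehicle wells and 100% = reference activator wells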
Hsp70 act: switches on Hsp70 transcription; HeLa Hsp70 promoter luciferase reporter, luminescence; scaled: vehicle 0, proteasome-inhibitor control 100%; activation, % at 10 µM; 200,000 compounds, 0.04% hits; AID 1203;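 active means activation above the mean across all tested compounds plus 3 SD, cutoff set per campaign, cut at about 5.5% in these data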;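 further: 100% = MG132 at 30 µM as the positive control and 0% = DMSO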
HIF activator: HIF pathway transcriptional activation | 300,000 compounds, 0.32% hits | activation, % at 7.5 µM (by protocol) | U2OS HRE-luciferase reporter, luminescence; normalized: DMSO 0%, desferrioxamine 100%;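 active means mean activation of at least 10% of the iron chelator positive control signal, with at least half of replicates also reaching 10%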
Active calls of the source: *; / = no result shown. In the library only some 2.2% were active in any assay of this set; here they are far more common.

SMILES | GalR3 antagonist | GAA850 FXN act | SMARCA2 activ | Hsp70 act | HIF activator
COc1cc2ccccc2cc1C(=O)Nc1ccc(N2CCN(C(=O)C(C)C)CC2)cc1 | -1.6 | -0.4 | -0.6 | / | -0.5
COc1ccc(/C=N/N2CCOCC2)cc1COc1ccc(Cl)cc1 | -10.7 | 4.0 | 7.9* | -0.2 | -0.2
Cc1ccc(S(=O)(=O)Nc2cc(-c3ccc(Cl)cc3)nn2C)cc1 | -4.8 | -0.1 | -1.3 | / | 18.8*
N/C(=N\N=C\c1ccc(O)cc1)c1nonc1N | -3.9 | 2.1 | 0.1 | -0.1 | 2.4
O/N=C1/C2C3CC4C5C3C1C5C1(OCCO1)C42 (stereo not given) | 1.7 | -1.8 | -4.2 | -0.2 | 60.7*
On1c(-c2ccccc2)nc2ccccc21 | 9.5 | 1.0 | -1.7 | / | 0.6
COc1cccc(NC2SC(=O)N(c3ccccc3)C2=O)c1 (stereo not given) | -1.2 | 3.5 | 8.0* | 0.2 | 3.4
CCCOc1ccccc1Cn1c(=O)oc2ccc(C)cc21 | -0.9 | -1.9 | -2.8 | -0.3 | -1.1
Cc1ccc(NC(=O)CSc2ccccn2)cc1S(=O)(=O)N1CCOCC1 | -3.7 | 2.4 | -0.3 | 0.1 | -0.3
Cn1c(CCNC(=O)c2ccco2)nc2cc(NC(=O)C3CCCCC3)ccc21 | -1.8 | 0.1 | 4.9 | -0.4 | 175.8*
CCN(CC)C(=O)c1ncn2c1C(=O)NC[C@@H]2C | -3.4 | / | -1.0 | / | /
CS(=O)(=O)c1ccc2nc(NC(=O)C3CC3)sc2c1 | -3.1 | 1.7 | 2.9 | / | 15.3*
CCN(CC)CCCN1C(=O)C2=C(C1=O)C1N(C)c3ccccc3[C@@]13C[C@@H](CO)N(C(=O)CCC(=O)OC)C3=N2 (stereo not given in full) | / | / | -1.8 | / | /
Oc1c(CN2CCCCC2)cc(COCc2ccccc2)c2cccnc12 | -3.3 | -1.0 | 1.4 | -0.2 | 132.0*
CCOC(=O)c1c(S(=O)(=O)Nc2ccc(C)cn2)c(C)n(C)c1C | -9.1 | 0.5 | 7.9* | / | -0.3
O=C(OCC(=O)N1CCCCC1)c1c[nH]c2ccccc12 | -3.3 | 4.5 | 7.8* | / | /
CCCCN(CC)CCCNC(=S)Nc1ccc2nc(N3CCN(C)CC3)cc(C)c2c1 | -6.1 | -0.4 | 1.8 | -0.3 | 0.3
CCOC(=O)c1cnn(-c2ccccn2)c1N | 4.6 | 2.1 | 7.9* | 0.3 | 3.1
CN(CCOC(=O)CCCc1ccccc1)C1CN(Cc2cn(Cc3ccccc3F)nn2)S(=O)(=O)C1 (stereo not given) | / | / | -2.6 | / | /
O=C(NN=Cc1c(O)ccc2ccccc12)c1ccc2c(c1)OCO2 | -4.0 | -4.9 | -4.9 | / | /
CN1C(=O)SC(Nc2ccccc2)C1=O (stereo not given) | 0.4 | 2.4 | -1.3 | -0.3 | -0.4
COc1cccc(/C=N/Nc2nc3ccccc3n3cnnc23)c1 | -2.4 | -3.0 | -1.6 | -0.2 | 360.2*
COC(=O)C1=C(C)N(Cc2ccccc2C(F)(F)F)C(=NCc2ccc(OC)cc2)NC1c1ccccc1C(F)(F)F (stereo not given) | -5.5 | / | -4.8 | / | /
Cc1ccc2nc(-c3cccnc3)c(Nc3ccccc3C)n2c1 | 2.0 | 0.4 | -2.2 | 0.0 | -0.9
C=CCN1C(C(=O)OC)CN(Cc2cn(Cc3ccc(F)cc3)nn2)CCS1(=O)=O (stereo not given) | / | / | 2.3 | / | /
SMILES | GalR3 antagonist | GAA850 FXN act | SMARCA2 activ | Hsp70 act | HIF activator
CCCC(=O)Nc1ccc(N2CCN(S(C)(=O)=O)CC2)cc1 | 2.2 | -1.0 | 8.4* | -0.3 | /
Cc1ccc(-c2c(C(=O)N/N=C/c3cccnc3)nnn2-c2nonc2N)cc1 | -10.3 | -2.2 | -2.4 | / | -0.2
COC(=O)CCCC1=CC2=CC(=O)C(C)(OC(=O)c3cccs3)C(=O)C2=CN1Cc1ccc2c(c1)OCO2 (stereo not given) | -8.3 | 0.3 | 1.1 | / | 18.7*
COc1cc(NS(=O)(=O)c2ccc(NC(=S)NC(=O)c3sc4ccccc4c3Cl)cc2)ncn1 | -11.1 | 0.1 | 10.6* | -0.4 | /
Cc1ccccc1NC(=O)c1nc(S(C)(=O)=O)ncc1Cl | -7.7 | 18.1* | -6.8 | / | -0.6
C1=Cc2ccccc2Nc2ccccc21 | 6.8 | -0.2 | -2.0 | / | 0.2
COc1ccc(C(c2nnnn2CC2CCCO2)N2CCC(C(N)=O)CC2)cc1 (stereo not given) | -0.4 | -0.3 | -2.5 | 0.0 | -0.3
CC(=O)Nc1c([N+](=O)[O-])cc(C)c(Cl)c1[N+](=O)[O-] | -3.0 | -1.4 | 1.9 | -0.3 | 12.8*
COCc1cc(N2CCNC[C@@H]2C)ccc1N1CCN(Cc2ccccc2)[C@H](C)C1 | -8.3 | / | 2.0 | / | /
CCCCC(=O)NC(c1ccc(N(CC)CC)cc1)c1ccc2cccnc2c1O (stereo not given) | -5.9 | -3.8 | -2.9 | / | 96.9*
COc1ccc(C2C(C(=O)c3cccs3)=C(O)C(=O)N2c2cccc(C)n2)cc1 (stereo not given) | 5.2 | 1.1 | 6.0 | / | 3.3
Cc1ccc(NC(=O)c2cccc3c2-c2ccccc2C3=O)c(C)c1 | / | / | -3.8 | / | /
O=C(N/N=C/c1sc2ccccc2c1O)c1cccc2ccccc12 | 1.0 | -2.4 | -5.2 | -0.5 | 12.0*
CCN(CC)Cc1cc(Nc2c3ccccc3nc3c4ccccc4n(C)c23)cc(CN(CC)CC)c1O | -4.0 | 1.6 | 40.9* | / | /
COc1cccc(/C=N/Nc2nccnc2Cl)c1O | -5.2 | -8.7 | -0.2 | -0.4 | 30.6*
Cn1ccsc1=NC(=O)c1ccc(Cl)c([N+](=O)[O-])c1 | -4.8 | 3.6 | 3.6 | / | -0.2
Cc1ccc(Cn2cc(CN3[C@H](CC(C)C)COc4cc(Br)ccc4S3(=O)=O)nn2)cc1 | / | / | 6.0 | / | /
O=C(O)c1cccnc1SCc1ccccc1Cl | -3.2 | 1.2 | -4.5 | -0.1 | 108.1*
COc1ccc(O)c(C(=O)CC(=O)c2cccnc2)c1 | -2.6 | 2.4 | 13.2* | / | /
O=C(Nc1ccc(N2CCN(C(=O)c3ccco3)CC2)cc1)c1ccc(F)cc1 | 0.7 | -1.4 | -1.9 | -0.2 | 0.6
CC(=O)Nc1ccc2c(c1)CCCC2=O | 2.3 | 0.2 | -3.7 | / | 9.6*
CN(C)[C@@H]1CCN(c2cccc3c2S(=O)(=O)N(C2CC2)CCCO3)C1 | / | / | -1.3 | / | /
COc1ccc(CN(C)CC(=O)Nc2ccc(SC(F)F)cc2)cc1OC | -5.5 | -0.7 | -2.2 | 0.0 | 57.4*
Cc1cc(-c2n[nH]c(=S)n2-c2ccccc2)nn1C | -0.2 | -0.2 | 7.9* | -0.3 | 0.4
c1ccc(-c2cccc(-c3ccccn3)n2)nc1 | / | -13.5 | / | -0.5 | 211.7*
COc1cc2c(cc1OC)/C(=C/C(=O)c1ccc(F)cc1)NCC2 | 14.8* | 4.2 | 3.7 | / | 2.3
O=C(N/N=C/c1c[nH]c2ccccc12)c1ccn(Cc2ccc(Cl)cc2Cl)n1 | -5.6 | -0.9 | -2.2 | -0.3 | -0.7
Cc1nn(C(=O)c2cccnc2)c(C)c1Sc1ccccc1 | -1.7 | -0.4 | -3.7 | -0.2 | 102.8*
CCc1cc(=O)oc2cc(OC(C)=O)cc(OC(C)=O)c12 | -0.7 | -0.1 | -1.3 | -0.3 | 0.5
CCOC(=O)c1c(C)[nH]c(C)c1S(=O)(=O)N1c2ccccc2CC1C (stereo not given) | -5.0 | 2.8 | -2.2 | / | 31.5*
